Bioassay records as filed in PubChem.
SW480 rerep: DNA re-replication induction in SW480 cells. SW480 DNA re-replication, Hoechst DNA content imaging, 48 h. Potency, µM (doses to about 46.1 µM), for inactives: at the top dose re-replication activation, usual class: activators. actives 1.8% (n = 340,000). AID 624297; note: % of control where 0% means no effect; nearly all actives have a fitted effect of over 55% in size
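Per well, 250 cells were exposed to pinned compound for 48 hr. Nuclear DNA was visualised with Hoechst (40 min, 37 C) and total object intensity recorded by fluorescence scanning.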
KB-V1 cytotox: kills drug-selected multidrug resistant KB-V1 cells | KB-V1 MDR cells viability, CellTiter-Glo, 72 h | Potency, µM (titrated, usually from 46.1 µM), usual class: cytotoxic | actives 3.4% (n = 400,000) | AID 1347076; note: % is set by controls: 0 for no effect and ±100 for the full control effect; nearly all actives have a fitted effect of over 60% in size
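KB-V1, DMEM (no phenol red) + 10% FBS; cpd pin-transferred, titration series; 72 h, 37 degrees C; CellTiter-Glo, luminescence. Data normalized, curve-fit.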
HT1080-NT tox: kills 2HG-producing HT-1080-NT fibrosarcoma cells; HT-1080-NT fibrosarcoma viability, CellTiter-Glo ATP luminescence, 48 h; Potency, µM (series often up to 46.1 µM), inactives show at the top dose activity, negative = less viability, hits mostly cytotoxic; actives 1.6% (n = 360,000); AID 686970;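 note: NT is the 2HG producing partner of a matched IDH1 knockdown line; 0% = DMSO-treated cells and -100% = media-only wells without cells; nearly all actives have a fitted effect of over 55% in size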
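HT-1080-NT; 750 cells/well; 5% FBS RPMI; 48 h compound, 37 degrees C; CellTiter-Glo luminescence; curve fitting and curve-class assignment.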
KB-3-1 tox: KB-3-1 parental cell cytotoxicity; KB-3-1 viability, CellTiter-Glo ATP luminescence, 72 h; Potency, µM (titrated, usually from 46.1 µM), actives largely listed as cytotoxic; actives 1.4% (n = 400,000); AID 1347075; note: % is set by controls: 0 for no effect and ±100 for the full control effect; nearly all actives have a fitted effect of over 60% in size
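Screening of KB-3-1 cells (DMEM, 10% FBS, phenol-red free) ran from lowest to highest compound concentration; after 72 h at 37 °C viability was read luminescently and curves fitted.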
HT1080 IDH1KD tx: HT-1080 IDH1 knockdown cell toxicity (counter line). HT-1080 IDH1 knockdown viability, ATP luminescence, 48 h. Potency, µM (series often up to 46.1 µM), for the others: at the top dose activity, negative = toxicity, most hits filed as cytotoxic. actives 2% (n = 360,000). AID 686971;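 note: 0% = DMSO wells and -100% = cell-free medium wells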
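IDH1KD HT-1080 cells, 750/well, RPMI + 5% FBS; compound pinned after 2 h settling; 48 h, 37 °C; CellTiter-Glo luminescence; % activity normalised to DMSO and no-cell wells; curves fitted, classed by r2 and efficacy.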
MCF10A rereplic: induces DNA re-replication in MCF 10a normal breast cells. MCF 10A DNA re-replication, Hoechst nuclear intensity, 48 h. Potency, µM (highest dose often 46.1 µM), inactives show top-dose activity, positive = re-replication, usual class: activators. actives 2.9% (n = 350,000); note: % of control where 0% means no effect; nearly all actives have a fitted effect of over 50% in size
Active calls of the source: *; i = inactive; u = inconclusive; x = no result shown; ! = not confirmed by another sample. A selection: hits, their analogues and other compounds. The true share with any hit is near 7.9%. Calls come from the whole dose curve; as a rule, active = well fitted curve in the direction sought with a large enough effect; inconclusive = small, poorly fitted or top-dose-only effect, or another doubt; inactive = no such curve, though single readings can be large; an effect the other way counts as inactive or inconclusive. Potency is the fitted concentration of half-maximal effect.

SMILES	SW480 rerep	KB-V1 cytotox	HT1080-NT tox	KB-3-1 tox	HT1080 IDH1KD tx	MCF10A rereplic
CCOC(=O)c1c(-c2ccc(C)o2)csc1NC(=S)NC(=O)N(C)C	u	i	10µM*	i	13µM*	u
O=C(CSc1ncnc2nc[nH]c12)N1CCOCC1	18µM*	i	4%	i	4%	8.2µM*
O=C(C[n+]1csc2ccccc21)c1cccc([N+](=O)[O-])c1	x	i	x	i	x	x
O=C(C=Cc1ccccc1)c1c[nH]c2ccccc2c1=O	8.2µM*	7.3µM*	8.2µM*	5.2µM*	u	6.5µM*
CCCN1CNc2c(c(=O)[nH]c(=S)n2CCc2cc(Cl)ccc2Cl)C1	x	x	-18%	x	-7%	x
Cc1ccc(S(=O)(=O)NCc2ccc(C(=O)N3CCN(c4ccccc4)CC3)cc2)cc1	1%	i	-12%	i	u	15%
CC(C(=O)c1ccccc1)[n+]1ccc(Cl)c2ccc(Cl)cc21 (stereo unspecified)	x	i	x	i	x	x
COC(=O)[C@H](Cc1c[nH]c2ccccc12)NCc1cccc(B(O)O)c1	4.6µM*	i	-2%	i	3%	-8%
CCc1nc2ccc(C(=O)NC3CCN(Cc4ccccc4)CC3)cn2c1N(CC)Cc1cccc(Br)c1	x	8.2µM*	u	u	23µM*	x
CCN(CC)S(=O)(=O)c1ccc2c(c1)N(CC(=O)NCCCN1CCN(c3cc(Cl)ccc3C)CC1)C(=O)CO2	x	13µM*	x	u	x	x
COc1ccc(Cl)cc1NC(=O)C1CCCN(c2ncnc3onc(C)c23)C1 (stereo unspecified)	x	u	x	i	x	x
FC(F)(F)c1cccc(-c2cc(C3CCNCC3)[nH]n2)c1	u	i	16µM*	i	u	u
CC(C)(C)c1ccc(CN2N=Nc3ccccc3S2(=O)=O)cc1	u	8.2µM*	u	12µM*	u	u
CS(=O)(=O)N(CC(=O)N1CCCCCC1)Cc1ccc(Cl)cc1	-3%	5.2µM*	5%	i	4%	3%
CCOc1cccc(C(=O)Nc2ccc(NC(=O)c3cc4ccccc4o3)c(OC)c2)c1	-1%	u	u	i	-12%	u
Cc1ccc2c(c1)N(C(=O)CCC(=O)NC1CCC(C)CC1)CCO2 (stereo unspecified)	-2%	i	u	i	7%	1%
O=C(NCc1ccc(Cl)c(Cl)c1)c1cc(C2CCCCN2C(=O)c2cccs2)on1 (stereo unspecified)	x	i	-23%	i	-4%	x
CC(NC(=O)c1ccccc1)c1nnc(SCC(=O)Nc2nnc(C3CC3)s2)n1C (stereo unspecified)	-153%	i	3%	i	5%	-2%
Cc1ccc(-c2nn3c(C)nnc3s2)cc1NC(=O)c1ccc(-c2ccc(Cl)cc2Cl)o1	18%	u	u	21µM*	u	7.3µM*
CC(C(=O)Nc1ccc2c(c1)OCO2)N(C)CC(=O)Nc1ccc(Cl)cc1 (stereo unspecified)	-5%	23µM*	-1%	i	-4%	-5%
Cc1ccc(S[C@@H](CCN2CC[C@H](C)CCC2=O)c2ccccc2)cc1	-6%	12µM*!	-8%	u	-1%	u
C[C@@H]1CN([C@H](C)CO)C(=O)CCCn2nncc2CO[C@@H]1CN(C)C(=O)CCC(F)(F)F	x	i	-24%	1.6µM*	-16%	x
CCN(CC)c1ccc(/C=N/NC(=O)c2ccoc2C)c(O)c1	13µM*	u	u	12µM*	5.2µM*	u
Cc1ccn2c(NCc3ccco3)c(-c3ccccc3)nc2c1	x	x	1%	x	5%	x
Cc1cc2c(n1-c1ccc(Br)cc1)CC(C)(C)CC2=O	1%	26µM*	10%	i	7%	3%
SMILES	SW480 rerep	KB-V1 cytotox	HT1080-NT tox	KB-3-1 tox	HT1080 IDH1KD tx	MCF10A rereplic
Cc1oc2ccc(O)c(CN3CCOCC3)c2c1C(=O)Nc1ccc(C(C)C)cc1	x	i	x	i	x	x
CN(C)c1ccc(Nc2ncnc3ccc(Br)cc23)cc1	9%	u	-4%	i	-6%	16%
COc1cccc(CNC23CC4CC(CC(C4)C2)C3)c1OCc1ccccc1	u	21µM*	-25%	u	-12%	29%
COc1ccc2c(COC(=O)[C@@H]3CCCN3S(=O)(=O)c3ccc(Cl)cc3)cc(=O)oc2c1	-2%	i	5%	i	9%	1%
O=C(c1ccc(-c2ccccc2)cc1)N1CCN(c2ccc3c(c2)C2CC3CCN2C(=O)OCc2ccccc2)CC1 (stereo unspecified)	x	i	2%	i	-6%	x
Cc1cc(O)c(C(C)C)cc1N=Cc1ccccc1[N+](=O)[O-]	u	i	u	i	16µM*	u
COc1cccc(Nc2nc(N)c([N+](=O)[O-])c(N3CCOCC3)n2)c1	-18%	i	10%	i	5%	-1%
C=CCn1c(SCc2nc3ccccc3[nH]2)nnc1-c1ccccn1	7%	i	-2%	i	2%	4%
O=c1[nH]nc(SC2CCCCC2)c(=O)[nH]1	1%	i	3%	i	-1%	2%
CCc1ccc(C(=O)NC(Cc2c[nH]c3ccccc23)C(=O)OCC(=O)c2ccc(Br)cc2)cc1 (stereo unspecified)	x	i	x	i	x	x
CCOC(=O)c1ccc(NC(=S)Nc2cccc(C)n2)cc1	4%	i	-2%	i	-1%	u
C=CCn1c(-c2cccs2)nc2ccccc21	-2%	i	2%	i	-2%	5%
O=C(Cc1cccc(C(F)(F)F)c1)NCc1cccc(Cl)c1	u	i	2%	i	-12%	u
Cc1cc2c(cc1C)CSC(c1ccccc1O)SC2	u	18µM*	u	u	u	u
Cc1ccc(OCC(=O)Nc2cc(-c3nn4c(C)nnc4s3)ccc2C)cc1	-9%	u	2%	18µM*	9%	-4%
CN(C)S(=O)(=O)c1ccc(C(=O)Oc2cc(=O)[nH]c3ccccc23)cc1	4%	i	-15%	i	-3%	6.5µM*
CC(C)N(C(=O)c1sc2cc([N+](=O)[O-])ccc2c1Cl)C(C)C	1%	21µM*	2%	i	-2%	1%
Cc1ccccc1C1=NC(C(F)(F)F)(C(F)(F)F)c2c(n(C)c(=O)n(C)c2=O)N1	-7%	16µM*	2%	u	-2%	8%
COc1cccc(C2CC(c3ccc(Br)cc3)=NN2C(=O)c2ccncc2)c1OC (stereo unspecified)	-40%	u	18µM*	18µM*	18µM*	u
C=CCn1c(-c2ccc(OC)cc2)csc1=Nc1c(C)n(C)n(-c2ccccc2)c1=O	2%	8.2µM*	-18%	16µM*	-14%	1%
